This is a sample that favours compounds with a hit; in the whole collection about 4.7% have one here.
D1 potentiator = human D1 dopamine receptor positive modulation | P21728 | HEK293 TREx D1 cells, calcium flux, dopamine EC20 potentiation | potentiation, % at 10 µM | 0.036% of 360,000 active; in the data active means potentiation above about 30%; further: 0% is about no effect
TRHR PAM = allosterically enhances the human TRH receptor; P34981; enhancement, % at 2 µM; 0.66% of 360,000 active; TRHR cells, fluo-8 calcium fluorescence, EC20 TRH enhancement; AID 493056; in the data active means enhancement above about 30%; further: 0% is about no effect
Target sequence (P34981 whole entry, looked up): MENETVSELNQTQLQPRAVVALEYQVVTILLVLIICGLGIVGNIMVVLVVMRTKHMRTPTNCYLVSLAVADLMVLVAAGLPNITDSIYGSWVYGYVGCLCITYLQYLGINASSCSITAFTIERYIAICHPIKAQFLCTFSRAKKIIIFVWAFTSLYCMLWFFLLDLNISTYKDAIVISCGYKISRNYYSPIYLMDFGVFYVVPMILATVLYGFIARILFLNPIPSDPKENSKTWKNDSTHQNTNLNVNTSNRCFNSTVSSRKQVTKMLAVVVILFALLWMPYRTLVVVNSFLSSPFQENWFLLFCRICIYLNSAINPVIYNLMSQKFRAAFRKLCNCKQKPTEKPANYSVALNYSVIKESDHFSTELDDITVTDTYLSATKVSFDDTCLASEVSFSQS
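Enhancer read-out: after compound pinning and an initial kinetic agonist-mode read, an EC20 of TRH (10 nM final) was injected and fluo-8 calcium signal (Ex 480/Em 530) followed at 1 s/cycle for 100 cycles in TRHR-expressing cells.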
D1 agonist = activates the human D1 dopamine receptor; activation, % at 2 µM; HEK293 T-REx D1 cells, calcium flux, agonist mode; 1% of 360,000 active; further: 0% is about no effect
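Agonism was scored from calcium flux recorded over 180 s (1 read/s) after pintool compound addition, following a 10-cycle baseline. Cells were inducible force-coupled HEK293 TREx D1, plated overnight at 30 C and loaded with no-wash calcium dye.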
TRHR agonist = activates the human TRH receptor; P34981; TRHR cells, calcium flux fluo-8, FDSS agonist mode; activation, % at 2 µM; 0.18% of 360,000 active; AID 493084; further: 0% is about no effect
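Fluo-8-loaded TRHR cells; 10 s baseline, compound added, kinetic Ca2+ fluorescence read 1/s, agonist mode.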
D1 antag = human D1 dopamine receptor antagonism. 3.2% of 360,000 active. HEK293 TREx D1 cells, calcium flux, dopamine EC80; stronger effect = lower value. P21728. activity change, negative = inhibition, % at 10 µM. AID 504652; in the data active means activity change below about -30%; further: on the % scale 0 is the no-effect control and ±100 the full control effect
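Tetracycline-induced HEK293 Trex D1 cells, force-coupled to calcium, dye-loaded; compounds added and read 180 s, then EC80 dopamine added and calcium flux tracked kinetically another 180 s.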
An asterisk follows results filed as active; nt = no result shown. Unless noted, no stated cut-off is given here; in the data, active means activation above about 30%; inactive means the rest.

SMILES | D1 potentiator | TRHR PAM | D1 agonist | TRHR agonist | D1 antag
Cc1cc(C)c(OCC(=O)N(Cc2cccc(F)c2)Cc2ccco2)c(C)c1 | -1 | 4 | 16 | 3 | -3
O=C1NC(=Nc2ccccc2Cl)S/C1=C\c1cc([N+](=O)[O-])ccc1O | -8 | 0 | 76* | 8 | 10
COc1cc(C2CC(=O)NC3=C2C(=O)CC(C)(C)C3)cc(OC)c1O (configuration not stated) | -1 | -1 | 1 | 0 | -11
N#CN/C(=N\S(=O)(=O)c1ccccc1)c1ccccc1 | -1 | 37* | 4 | 1 | -1
CCCc1ccc(OCC(=O)Nc2sc3c(c2C(=O)OC)CCCCC3)cc1 | 0 | -3 | -1 | -1 | 6
CC(C)OC(=O)CSc1nnc(-c2cccnc2)n1N | -5 | 8 | 2 | 1 | -31*
Cc1ccc(CNC(=O)c2ccc(CS(=O)(=O)Cc3ccc(C)cc3)o2)cc1 | -3 | -4 | -3 | 0 | -3
COc1ccc(OCC(O)CN2C(=O)c3ccccc3C2=O)cc1 (configuration not stated) | 3 | -1 | 1 | -1 | 0
O=C(CN1CCN(c2cccc(C(F)(F)F)c2)CC1)NCc1ccccc1 | -5 | 19 | 2 | 0 | -45*
Cc1c(C)n(Cc2ccc(Cl)cc2)c2ccc(C(=O)NCCN3CCOCC3)cc12 | -12 | -1 | 5 | 0 | -38*
COc1ccc(CNC(=O)C/C(C)=N/NC(=O)COc2ccc(C)cc2Br)cc1 | -8 | 32* | 1 | 0 | -10
C=CCn1c(Oc2ccc(C=O)cc2OCC)nc2c1c(=O)n(C)c(=O)n2C | -13 | 2 | 1 | 0 | -61*
CCCOc1ccc(C(=O)CCC(=O)OCC(=O)Nc2ccc(Oc3ccccc3)cc2)cc1 | 0 | 5 | 12 | 2 | -16
Cc1nonc1C(=O)N/N=C/c1cccc(O)c1 | -6 | -1 | 2 | 0 | -43*
CN(C)c1ccc(/C=C(/C(=O)c2ccc(Cl)cc2Cl)n2cncn2)cc1 | 0 | 4 | 200* | 75* | -50*
O=C(CNC(=O)c1ccc(S(=O)(=O)N2CCCC2)cc1)N/N=C/c1ccccc1Cl | -6 | 1 | 2 | -1 | -1
Cc1nc2cccnc2n1-c1cccc(C(=O)NCc2cccc(Cl)c2)c1 | -3 | -11 | 6 | 0 | 0
CCOC(=O)c1sc(NC(=O)Nc2ccc(Cl)cc2)nc1C | -11 | 2 | 20 | -1 | -44*
O=C(NCc1ccccc1)C(c1ccco1)N(C(=O)c1ccccn1)c1ccc(F)cc1 (configuration not stated) | -3 | 18 | 0 | -1 | -5
O=C(Nc1nncs1)c1cccc(S(=O)(=O)N2CCc3ccccc32)c1 | -4 | 33* | 0 | 0 | 12
CCN(CC)c1ccc2cc(S(=O)(=O)c3ccc(C)cc3)c(=O)oc2c1 | 2 | -1 | 120* | 0 | -3
O=C(Nc1ncc([N+](=O)[O-])s1)c1cccc([N+](=O)[O-])c1 | -16 | 8 | 32* | 3 | -25
Cc1ccn2c(CNCCn3nc(C)cc3C)c(C(=O)N3CCCCCC3)nc2c1 | -7 | 12 | 1 | 0 | -8
COCCNC(=O)CSCc1c(F)cccc1Cl | -7 | 0 | 2 | 0 | -44*
O=c1cc(-c2ccc(F)cc2)nc(SCc2nc(-c3ccc(Cl)cc3)no2)[nH]1 | -2 | 43* | 2 | 0 | -9
SMILES | D1 potentiator | TRHR PAM | D1 agonist | TRHR agonist | D1 antag
CCc1cnc2c(c1SCC(=O)Nc1ccc(OC)c(OC)c1)c(=O)n(C)c(=O)n2C | -1 | 1 | -4 | 0 | nt
CC1CCc2sc(C(=O)OCC(=O)NC(C)C)cc2C1 (configuration not stated) | -3 | 1 | 0 | -1 | 9
CC(C)(C)c1cc(/C=N/NC(=O)Cc2nc3ccccc3[nH]2)cc(C(C)(C)C)c1O | -3 | 7 | 2 | -1 | -35*
O=C(NCCc1c[nH]c2ccccc12)/C(=C\c1cccnc1)NC(=O)c1cccs1 | 2 | 3 | 3 | 0 | 4
COc1ccc(C(=O)C2CCCN(Cc3cn[nH]c3-c3ccccc3)C2)cc1OC (configuration not stated) | -6 | -4 | 5 | 0 | -31*
Cc1cc(C)cc(NC(=O)CSCc2cc(=O)n3ccsc3n2)c1 | -5 | -7 | 0 | 0 | 1
CCOC(=O)C1=C(C)N(c2ccc(Cl)cc2)C(=O)NC1c1cccc([N+](=O)[O-])c1 (configuration not stated) | 1 | -4 | 0 | -1 | 1
Cc1cccc(-c2nc(CN3CCCC(C(=O)NC4CCCCCC4)C3)c(C)o2)c1 (configuration not stated) | -4 | 2 | 27 | 1 | -15
CCOc1cc(C(=O)Nc2ccc(S(=O)(=O)Nc3cc(C)on3)cc2)cc(OCC)c1OCC | -2 | 4 | 2 | 0 | 32
O=C(NCc1ccccc1)N1CCN(c2ccccc2)CC1 | -8 | 2 | 14 | 0 | -15
O=C(NCC1CCCO1)c1cccc(NC(=O)c2ccccc2)c1 (configuration not stated) | 3 | 3 | 3 | 0 | -31*
CCOc1ccc(C2C(C(=O)Nc3ccc(OC)cc3)=C(C)Nc3nc(CCCO)nn32)cc1 (configuration not stated) | -1 | -2 | 3 | 0 | 6
COc1cc(OC)cc(-c2nnc(SCC(=O)N3CCOCC3)o2)c1 | -6 | -6 | 1 | 0 | -20
CCOC(=O)c1sc(NC(=O)Nc2ccccc2)cc1C | -5 | 11 | 21 | 0 | -42*
COc1ccccc1NC(=O)COC(=O)c1c[nH]c2ccccc12 | -2 | -8 | 9 | 0 | -22
O=C(CCS(=O)(=O)Cc1ccc(Cl)cc1)NCCCN1CCN(c2ccccc2F)CC1 | -22 | 33* | 51* | -1 | -59*
O=[N+]([O-])c1ccc(S(=O)(=O)N2CCn3cccc3C2c2ccc(Br)cc2)cc1 (configuration not stated) | 2 | -5 | -2 | 0 | nt
CCc1ccc(Nc2cc(C(=O)NCCCN(C)c3ccccc3)c3ccccc3n2)cc1 | 0 | -2 | 0 | 0 | 4
Cc1ccc2c(c1)c(N1CCCC1=O)c(C(=O)Nc1ccc(F)cc1F)n2C | -1 | -1 | -2 | 0 | 4
COC(=O)COc1ccc2c(=O)c(-c3ccccc3)coc2c1 | -4 | -1 | 10 | 0 | -42*

Compound activity from PubChem.
